# MARV entry inh: blocks Marburg virus binding to or entry into cells; Marburg virus pseudotyped entry inhibition, cell reporter; Potency, µM (top dose mostly 37.8 µM), actives largely listed as inhibitors; actives 1.8% (n = 300,000); AID 540276; calls by dose curve; tested in HEK293 cells
# FMDV inh: antivirals against foot and mouth disease virus; FMDV antiviral cell-based qHTS; Potency, µM (series often up to 57.9 µM), hits mostly inhibitors; actives 1.2% (n = 410,000); calls by dose curve; tested in HEK293T cells; further: read-out not given here; nearly all actives have a fitted effect of over 45% in size
# VACV mCherry inh: inhibitors of vaccinia virus infection (mCherry reporter signal); Vaccinia virus mCherry reporter infection, fluorescence; Potency, µM (top dose mostly 36.5 µM), usual class: inhibitors; actives 0.63% (n = 310,000); AID 720579; calls by dose curve; tested in A549 cells; further: nearly all actives have a fitted effect of over 35% in size
# HCV inhibitor: blocks hepatitis C virus | actives 3.4% (n = 340,000) | AID 651820 | Huh7.5.1 HCVcc-Cre infection, luciferase reporter, 44 h | Potency, µM (titrated, usually from 41.8 µM), most hits filed as inhibitors; active means well fitted inhibition curve with a large enough effect; inconclusive means small, poorly fitted or top-dose-only effect, or another doubt; inactive means no such curve, though single readings can be large or run the other way
#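 Whole-lifecycle infectious HCVcc-Cre system; cells 1,000/well, compound then virus (~0.5 moi) added 4 h after plating, 44 h culture. Luciferase read 15 sec following 15 min substrate incubation, room temp.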
# Lassa entry inh: blocks Lassa virus binding to or entry into cells. Potency, µM (titrated, usually from 37.9 µM), hits mostly inhibitors. actives 1.2% (n = 300,000). Lassa virus pseudotype entry inhibition, cell reporter; calls by dose curve; tested in HEK293 cells; further: nearly all actives have a fitted effect of over 50% in size
# Vaccinia Venus: inhibitors of vaccinia virus (Venus reporter); Vaccinia virus Venus reporter expression, fluorescence; Potency, µM (doses to about 36.5 µM), usual class: inhibitors; actives 0.46% (n = 330,000); calls by dose curve; tested in A549 cells; further: nearly all actives have a fitted effect of over 30% in size
# Hits are given with their value; - = inactive; ? = inconclusive; . = no result shown; ! = a repeat was not active. Only some compounds are listed: those with a hit (about 5.3% of all), similar ones and a draw of the others.
SMILES,MARV entry inh,FMDV inh,VACV mCherry inh,HCV inhibitor,Lassa entry inh,Vaccinia Venus
O=C(CCCCC(=O)NN=Cc1ccccc1O)NN=Cc1ccccc1O,?,-,3.16µM,?,?,-
COc1ccc(/C=C/C(=O)Nc2nc(-c3cccs3)ns2)cc1,-,-,-,.,-,-
COc1ccc(C)cc1NC(=O)CSc1ccc(-c2ccco2)nn1,-,-,?,10µM,-,-
COC(=O)c1ccc(C(=O)OC)c(NC(=O)CN(c2ccccc2)S(=O)(=O)N(C)C)c1,?,-,-,-,10µM!,-
CN(C)c1ccc(C=c2c3cc(O)ccc3n3c2cc(-c2ccccc2)[n+]3C)cc1,?,-,-,?,?,-
O=C(Nc1c(F)cccc1F)c1cnc(N2CCN(c3ccccn3)CC2)c2ccccc12,?,13µM,.,13µM,?,.
CC(C)=CCc1c([C@@H]2CCc3ccc(O)cc3O2)cc2c(c1O)OC(C)(C)C=C2,.,-,-,14µM,.,-
CC(=O)Nc1ccc(Nc2nc(-c3sc(NC(C)=O)nc3C)cs2)cc1,3.2µM,-,-,11µM,?,-
O=C(CC1SC(=Nc2ccccc2)N(CCCO)C1=O)Nc1ccc(Cl)cc1 (centres undefined),?,14µM,.,-,?,?
COc1ccc([C@H]2CC(=O)C=C(c3cccc(C(C)C)c3)C2)cc1OC,.,25µM,?,?,.,?
O=C(O)c1ccc(S(=O)(=O)/N=C2\C=C(Nc3ccccc3F)C(=O)c3ccccc32)cc1,?,?,?,10µM,?,?
CC(=O)Nc1ccc(S(=O)(=O)NCCC(=O)N2CCCCC2)cc1,-,-,-,-,-,-
O=C1NC(=O)C(=Cc2ccc(-c3ccc(Cl)cc3)o2)C(=O)N1,.,31.6µM,-,-,.,?
Cc1ccc(-n2c(=O)c3c(c4cc(C)ccc4n3C)n(CC(=O)N3CCCC3)c2=O)cc1,.,-,-,.,-,-
CCCNCC1COc2ccccc2O1 (centres undefined),-,-,.,-,-,.
CCOc1ccc(-c2ccc(NS(=O)(=O)c3cc(C)c(C)cc3C)cc2)nn1,.,-,-,.,-,-
C[C@H]1O[C@@H](n2cc(F)c(=O)[nH]c2=O)[C@H](O)[C@@H]1O,?,-,?,-,.,-
COc1ccc(CN2CCCC(C(=O)c3cccc(OC(C)C)c3)C2)cc1Cn1cccn1 (centres undefined),.,?,.,11µM,.,.
C=CCNc1nc(N)c([N+](=O)[O-])c(Nc2cccc(Cl)c2)n1,.,-,-,2.82µM,.,-
CCOc1ccsc1C(=O)O,?,-,-,3.2µM,-,-
O=[N+]([O-])c1ccc(NN=Cc2ccc(O)cc2O)nc1,?,-,1.41µM,?,?,?
O=c1ncccn1[C@@H]1O[C@H](CO)C(O)[C@@H]1O (some centres undefined),.,-,.,.,.,.
CC(C)(C)c1cc(-c2ccccc2)no1,-,-,-,-,-,-
COc1cc(/C=C2\SC(=O)N(CCN)C2=O)ccc1OS(=O)(=O)c1cc(C)ccc1C,?,?,-,13µM,?,-
Cc1nn(-c2ccccc2)c(OC(=O)c2ccccc2F)c1S(=O)(=O)c1ccccc1,-,-,-,.,-,-
SMILES,MARV entry inh,FMDV inh,VACV mCherry inh,HCV inhibitor,Lassa entry inh,Vaccinia Venus
Cc1ccc(-c2csc(=Nc3cccnc3)n2CCCn2ccnc2)cc1C,?,16µM,-,?,?,?
O=C1OC(c2ccc(O)cc2)(c2ccc(O)cc2)c2ccccc21,?,-,-,?,?,?
COc1ccccc1CCNC(=O)Cc1c(C)c2c(O)cc(C)cc2oc1=O,-,-,-,.,-,-
Cn1c(Br)nc2c1c(=O)n(Cc1ccccc1)c(=O)n2C,-,-,-,-,-,-
COc1ccc(-c2sc3cc4c(cc3c2C#Cc2cncn2C)OCO4)cc1,.,-,?,5µM,.,-
Cc1ncc(Cc2ccccc2)c(C2CCN(S(=O)(=O)C[C@]34CC[C@H](CC3=O)C4(C)C)CC2)n1,.,-,-,.,.,-
COc1ccc(-c2cc(C(=O)Nc3ccc(C)c(N)c3)c3ccccc3n2)cc1,?,-,?,11.2µM,?,-
CC(=O)Nc1ccc(S(=O)(=O)NCCC(=O)N2CCN(C(c3ccccc3)c3ccccc3)CC2)cc1,-,?,-,-,0.32µM,-
CC1Cc2cc(S(=O)(=O)N(C)c3ccc(Br)cc3)ccc2N1C(=O)C1CC1 (centres undefined),.,?,-,.,?,-
Cc1cccc(N2CCN(C(=O)CCCn3c(=O)[nH]c4ccsc4c3=O)CC2)c1C,-,?,-,.,-,-
Cc1ccc2c(c1)cc(C(=O)NCc1ccc(F)cc1)n2C,?,-,-,.,2µM,-
CCc1ccc(CN(Cc2ccco2)c2cnc(S(C)(=O)=O)nc2C(=O)Nc2ccccc2Cl)cc1,?,-,-,.,-,-
O=C(Nc1cccc(Cl)c1)N1CCSc2ccccc21,.,-,-,.,-,-
CCCNC(=S)NC1CC2CCC(C1)N2Cc1ccccc1 (centres undefined),?,-,-,-,-,-
CC1(C)CC(NC(=O)COc2ccc(Br)cc2Cl)CC(C)(C)N1,.,-,.,25µM,.,.
CC1CCN(c2ccc(NC(=O)c3ccc([N+](=O)[O-])o3)cc2)CC1,?,-,11.2µM,?,?,10µM
Cc1cc(O)c(C(=O)c2cnc3c(c2)COc2ccccc2-3)cc1Cl,-,-,-,.,-,-
CCCC(=O)Nc1nc2c(ncn2[C@@H]2O[C@H]3COP(=O)(O)O[C@@H]3[C@@H]2OC(=O)CCC)c(=O)[nH]1,.,-,-,.,.,-
O=C(C[n+]1cccc(Br)c1)c1ccc(F)cc1,.,.,-,.,.,-
Cc1ccc2nc(-c3ccc(Cl)c(NC(=O)COc4ccc([N+](=O)[O-])cc4)c3)oc2c1,?,-,-,.,-,-
O=C(NC1CCN(Cc2ccccc2)CC1)c1ccccc1,.,-,.,-,.,.
O=c1c2c(nc3c(-c4ccc(Cl)cc4)c[nH]n13)CCCC2,?,22.4µM,?,?,10µM,4.47µM
COP(=O)(OC)c1ccc(NCc2cc(O)ccc2O)cc1,4.5µM,-,-,-,-,-
COc1ccc(N2CCN(Cc3nc(N)nc(Nc4ccc(C)c(Cl)c4)n3)CC2)cc1,?,?,.,10µM,-,.
COC(=O)c1c(NC(=O)C2c3ccccc3Oc3ccccc32)sc2c1CCC(C(C)(C)C)C2 (centres undefined),?,-,-,.,-,-
O=C(c1noc2c1CCCCC2)N1CCN(c2cccc(C(F)(F)F)c2)CC1,.,-,-,.,-,-
COc1ccc2c(c1)-c1nc(-n3ncc(C(=O)N(C)CC4CCCN(C)C4)c3C3CC3)ncc1CC2 (centres undefined),.,-,-,.,.,-
Cc1ccc(NC(=O)Nc2cccc([N+](=O)[O-])c2)cc1F,?,-,?,11.2µM,?,?
CC(=O)NC(c1cccs1)c1cc(F)c2cccnc2c1O (centres undefined),.,-,.,.,.,.
